The list is not random: actives were taken first. Their share in the collection is about 17%.
TDP1 inh = qHTS Assay for Inhibitors of Tyrosyl-DNA Phosphodiesterase (TDP1) | Potency, µM (highest dose often 130 µM), without a hit: at the highest dose activity change, negative = inhibition, actives largely listed as inhibitors | Tyrosyl-DNA phosphodiesterase 1 (Homo sapiens), Q9NUW8 | AID 485290, 2010 | 350,000 compounds, 0.28% hits | recombinant TDP1, AlphaScreen DNA substrate cleavage; also: % is scaled to controls: 0 for no effect and ±100 for the full control effect; nearly all actives have a fitted effect of over 40% in size
Target sequence (Q9NUW8 whole entry, looked up): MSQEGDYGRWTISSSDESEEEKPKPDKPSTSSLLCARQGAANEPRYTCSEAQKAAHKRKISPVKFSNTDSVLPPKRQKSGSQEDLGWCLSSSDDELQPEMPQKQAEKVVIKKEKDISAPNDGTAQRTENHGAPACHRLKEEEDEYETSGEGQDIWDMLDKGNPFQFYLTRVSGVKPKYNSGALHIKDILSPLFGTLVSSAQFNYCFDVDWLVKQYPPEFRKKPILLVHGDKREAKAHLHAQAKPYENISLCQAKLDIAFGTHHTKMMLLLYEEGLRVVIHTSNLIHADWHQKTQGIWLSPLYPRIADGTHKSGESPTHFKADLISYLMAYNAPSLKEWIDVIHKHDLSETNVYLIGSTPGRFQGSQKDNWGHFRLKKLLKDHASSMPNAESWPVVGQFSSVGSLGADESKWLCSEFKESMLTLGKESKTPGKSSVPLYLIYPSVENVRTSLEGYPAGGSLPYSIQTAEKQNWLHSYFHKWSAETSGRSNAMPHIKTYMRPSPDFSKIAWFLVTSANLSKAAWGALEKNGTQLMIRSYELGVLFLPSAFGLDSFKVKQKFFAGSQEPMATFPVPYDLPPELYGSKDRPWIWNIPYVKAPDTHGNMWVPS
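Compounds were preincubated with Tdp1 (1 nM final) for 15 min at room temperature before substrate (15 nM final) started a 5 min reaction; beads (10 ug/ml final) were then added for 10 min before AlphaScreen detection.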
TDP1 cell noCPT = qHTS for Inhibitors of human tyrosyl-DNA phosphodiesterase 1 (TDP1): qHTS in cells in absence of CPT. DT40 Tdp1-/- hTDP1 cells, no CPT, ATP luminescence, 48 h. Potency, µM (doses to about 46.2 µM), for inactives: at the highest dose activity change, negative = growth inhibition, hits mostly inhibitors. 420,000 compounds, 15% hits; also: % is scaled to controls: 0 for no effect and ±100 for the full control effect; nearly all actives have a fitted effect of over 55% in size
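Stably hTDP1-transfected Tdp1-null chicken DT40 cells were treated with library compounds minus camptothecin and grown for at least 48 hr at 37 °C, after which cellular ATP was quantified by luminescence.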
TDP1 cell CPT = qHTS for Inhibitors of human tyrosyl-DNA phosphodiesterase 1 (TDP1): qHTS in cells in presence of CPT | 420,000 compounds, 12% hits | Potency, µM (highest dose often 46.2 µM), without a hit: top-dose activity change, negative = growth inhibition, actives largely listed as inhibitors | chicken DT40 Tdp1-/-;hTDP1 cells + 20 nM CPT, ATP luminescence, 48 h; also: % is scaled to controls: 0 for no effect and ±100 for the full control effect; nearly all actives have a fitted effect of over 55% in size
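Chicken DT40 Tdp1-/- cells stably complemented with human TDP1 were seeded at 400 cells/well in medium containing 20 nM camptothecin, exposed to pin-transferred compounds, and grown at 37 °C for at least 48 hr. Viability was read as ATP luminescence.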
ClpP mod = qHTS Assay for Activators of ClpP | ATP-dependent Clp protease proteolytic subunit (Bacillus subtilis (strain 168)), P80244 | purified B. subtilis ClpP, FRET peptide cleavage, 20 min | Potency, µM (series often up to 57.5 µM), for inactives: top-dose activity change, negative = active | 340,000 compounds, 1.9% hits | AID 651965, 2013; active = well fitted falling curve with a large enough effect; inconclusive = small, poorly fitted or top-dose-only effect; inactive = no such curve, though single readings can be large or run the other way; also: the source files actives as falling curves though it sought activators and does not explain the sign; nearly all actives have a fitted effect of over 65% in size
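Buffer: 100 mM Tris/HCl pH8, 100 mM KCl, 0.05% low protease BSA, 2.5% glycerol, 0.01% Tween-20. ClpP 10 microg/mL final; 20 min RT; delta FRET normalized to ADEP and DMSO controls.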
* hit, by the source's call; ? = inconclusive; nt = no result given; [ ] = another dose, or the depositor's remark. Unless noted, calls follow the shape of the dose curve; as a rule, active = well fitted curve in the direction sought with a large enough effect; inconclusive = small, poorly fitted or top-dose-only effect, or another doubt; inactive = no such curve, though single readings can be large; an effect the other way counts as inactive or inconclusive. Potency is read from the fitted curve at half-maximal effect.

SMILES | TDP1 inh | TDP1 cell noCPT | TDP1 cell CPT | ClpP mod
CN(CC(=O)Nc1ccc(F)cc1)C(=O)COC(=O)c1cccc(N(C)C)c1 | 3% | -7% | -11% | -7%
COC(=O)C(NC(=O)COc1ccccc1)(Nc1nc2c(s1)CCCC2)C(F)(F)F (centres undefined) | -8% | ? | -12% | 1%
COc1cccc(CC(=O)n2nc(N)c3cc4ccc(OC)cc4nc32)c1 | 3% | -27% | -10% | -4%
O=C(Cn1c(=O)oc2cc(S(=O)(=O)N3CCCC3)ccc21)NC1CCCCC1 | nt | -28% | -3% | -1%
CCOC(=O)c1c(NC(=O)COc2cccc(C(F)(F)F)c2)sc2c1CCC(C)C2 (centres undefined) | 2%[12.3 µM] | -30% | -15% | -2%
COc1ccccc1CNC(=O)c1cc(S(=O)(=O)N2CCCC2)cn1C | nt | -16% | -20% | 1%
Cc1cccc(N2CCN(C(=O)CCCOc3ccccc3)CC2)c1C | -1% | ? | ? | 1%
Cc1onc(-c2c(F)cccc2Cl)c1C(=O)N1CCCc2ccccc21 | 4% | 18µM* | ? | 0%
CCOc1ccc(NC(=O)CSc2nc(-c3cccc(Cl)c3)nc3c2Cc2c(CO)cnc(C)c2O3)cc1 | -8% | 1% | -3% | 0%
COc1ccc2nc(SCc3ccccc3C)nc(C)c2c1 | 2% | ? | -27% | 7.1µM*
CC(C)(C)c1ccc(OCC(=O)NC(Cc2c[nH]c3ccccc23)C(=O)O)cc1 (centres undefined) | nt | -2% | 7% | 0%
CCCCc1nc(SCC(=O)N2CCCC2)c2c(=O)n(C)c(=O)n(C)c2n1 | 4% | ? | -23% | -4%
Cc1ccccc1NS(=O)(=O)c1nnc(NC(=O)c2ccco2)s1 | 4% | ? | ? | 0%
COc1ccc(C)cc1NC(=O)C(=O)NCC(c1cccnc1)N1CCc2ccccc21 (centres undefined) | -3% | 15µM* | ? | -1%
CN(C(=O)C1CCC(CNS(=O)(=O)c2cccc3cccnc23)CC1)C1CCCCC1 (centres undefined) | 1% | 15µM* | ? | nt
Cc1ccc(-c2ccc(CCC(=O)O)n2CC2CCCO2)cc1 (centres undefined) | 5% | -9% | -27% | 25µM*
COc1ccc(-n2nc3ccc(NC(=O)c4ccc(C#N)cc4F)cc3n2)cc1Cl | 5% | -1% | -19% | 1%
C[C@@H]1NC(=O)[C@H](CCC(=O)O)NC(=O)c2cc([N+](=O)[O-])cc(F)c2NCCC[C@@H](C(N)=O)NC1=O | -3% | 10% | 3% | 0%
C[C@H]1COC(=O)[C@H](Cc2ccc(F)cc2)C/C=C\C[C@@H](CC(=O)N(CCO)Cc2ccccc2)C(=O)N1 | 0% | 21µM* | 15µM* | -2%
COc1cc(C(=O)NCCOc2cc(C)cc(C)c2)cc(OC)c1OC | nt | 2.9µM* | 4.1µM* | -2%
Cc1cccc(C(=O)N[C@H](C(=O)Nc2ccc(S(=O)(=O)NC3=NCCCCC3)cc2)C(C)C)c1 | 1% | 0% | 3% | 35µM*
COc1ccc(C(=O)C[n+]2cc(Br)cc(Br)c2)cc1 | nt | 3% | -5% | -1%
Cc1cccc(C(P(=O)(c2ccccc2)c2ccccc2)P(=O)(c2ccccc2)c2ccccc2)n1 | 3% | 16µM* | ? | 1%
CC(C)(O)C#Cc1ccc(CN2CCCC(CO)(Cc3cccc(Cl)c3)C2)cc1 (centres undefined) | 1% | 15µM* | 15µM* | 0%
Cc1ccc(C2(C)NC(=O)N(CC(=O)Nc3ccc(Cl)c(S(=O)(=O)N4CCCCC4)c3)C2=O)cc1 (centres undefined) | 1% | 18µM* | ? | -3%
SMILES | TDP1 inh | TDP1 cell noCPT | TDP1 cell CPT | ClpP mod
O=C(Nc1ccc(OC(F)(F)F)cc1)C1CCCN(S(=O)(=O)c2cccnc2)C1 (centres undefined) | -4% | 13µM* | 18µM* | 0%
O=C(Nc1ccc(Cl)c(Cl)c1)c1ccc(Cl)c(Cl)c1 | 3% | 5.8µM* | ? | 0%
COc1cccc(N2CCN(C(=O)c3cccc(-n4c(C)nc5cccnc54)c3)CC2)c1 | 3% | 16µM* | 12µM* | 2%
CN1C/C(=C/c2ccc(B(O)O)cc2)C(=O)/C(=C/c2ccc(B(O)O)cc2)C1 | 4% | nt | nt | nt
COc1cccc(Nc2ncc3nc(-c4cccs4)c(=O)n(CCC#N)c3n2)c1 | nt | -1% | 2% | nt
CC(=O)N1CCC2(CCN(Cc3ccncc3)CC2)CC1 | nt | -4% | 17% | nt
COc1cccc(CNC(=O)CCCn2c(=O)c3cccn3c3cccnc32)c1OC | -3% | ? | ? | -28%
Cn1c(=O)c2c(nc(CN3CCN(Cc4ccccc4)CC3)n2Cc2ccccc2)n(C)c1=O | 4% | nt | nt | nt
COC(=O)[C@@]1(Sc2ccccc2)CC(=O)N[C@@H]1c1ccccc1 | nt | -22% | 8% | 1%
CC(C)Oc1ccc(CNC(=O)C2COc3ccccc3C2)cc1 (centres undefined) | 4% | ? | -28% | 0%
O=c1c2ccccc2nnn1CSc1nc2ccccc2c(=O)n1Cc1ccco1 | 2% | 21µM* | 23µM* | 0%
O=C(CN(c1ccccc1)S(=O)(=O)c1ccccc1)Nc1ccc(F)cc1 | nt | -26% | ? | 3%
CC[C@H](C)[C@@H]1NC(=O)[C@@H](CC(C)C)NC(=O)[C@H](C(C)C)NC(=O)[C@H]2CSSC[C@H](NC1=O)C(=O)N2 | nt | 0.033µM* | 0.065µM* | 2%
C=CCN(Cc1ccc(Cl)s1)C(=O)c1cc(S(=O)(=O)N2CCOCC2)ccc1F | 0% | 13µM* | 18µM* | 0%
O=C1NC[C@@H](CCCCN2C[C@H](Cc3ccc(O)cc3)N(Cc3ccccc3)C(=O)C2=O)N(Cc2ccccc2)C1=O | nt | -5% | -8% | 1%
COc1cc(C(=O)NCCOc2ccccc2)cc(OC)c1OC | nt | -8% | 27% | -7%
O=C(COC(=O)c1cc(Br)c(Br)s1)NCCC1=CCCCC1 | -3% | 21µM* | 23µM* | 2%
C=CCN(c1ccccc1)S(=O)(=O)c1cccc(C(=O)N2CCN(c3ncccn3)CC2)c1 | 3% | 3.7µM* | 6.5µM* | -3%
Cc1cccc(CN2CCCC(C(=O)c3ccc4c5c(cccc35)CC4)C2)n1 (centres undefined) | 11% | 13µM* | 16µM* | -12%
Cc1cc(NC(=O)CN2CCOCC2)n(-c2ccccc2)n1 | 4% | -7% | 2% | nt
COc1ccc(-c2ccc3oc(-c4ccsc4)cc3c2)cc1 | nt | -24% | 3% | -1%
COc1ccc(NC(=O)CN(C)C(=O)C2=COCCO2)cc1 | nt | -5% | -8% | -4%
CCc1noc(C)c1C(=O)N1CCSC1=Nc1cccc(Cl)c1C | 2% | 23µM* | ? | -1%
